These results are taken from PubChem BioAssay.

The test system of experiment [1] is Plasmodium falciparum Sir2 (PF13_0152, Sir2A). As to the kind of experiment: Plasmodium falciparum Sir2A binding compounds – biochemical, small-molecule microarray, 635 nm fluorescence, primary screen (AID 1098).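 Note: score merges spot fluorescence intensity with its signal-to-noise ratio.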 Conditions: fluorescence 635 nm, higher = more signal.
Experiment [2] is described as follows: probe aDKK1 binding to arrayed compounds – biochemical, biotinylated probe, 635/667 nm fluorescence, primary screen (AID 1099).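 Note: score merges 667nm spot fluorescence with signal to noise across triplicate slides; reference of the scale not given here.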 Conditions: small-molecule microarray, higher = more signal.
Experiment [3] can be described thus: probe aCHRDL2 binding to arrayed compounds – biochemical, biotinylated probe, 635/667 nm fluorescence, primary screen (AID 1100). Conditions: small-molecule microarray, higher = more signal.
Experiment [4] is described as follows: change in splice reporter luminescence, either direction, cell-based, HEK293, spliceosome inhibition project, primary screen (AID 1101).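 Note: HEK293 cells carrying a splicing-competent luciferase reporter gene; test concentration not given here.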 Conditions: HEK293 splicing luciferase reporter, 24 h, higher = more signal, called active from +8 up or from −8 down.
In experiment [5] the target is Fibroblast growth factor 10 (Homo sapiens) (UniProt O15520). As to the kind of experiment: compounds binding fibroblast growth factor 10 – biochemical, small-molecule microarray, 635 nm fluorescence, primary screen (AID 1102). Particulars: FGF10 binding, fluorescence 635 nm, higher = more signal.
Sequence of Fibroblast growth factor 10 (Homo sapiens) (O15520 whole entry, looked up): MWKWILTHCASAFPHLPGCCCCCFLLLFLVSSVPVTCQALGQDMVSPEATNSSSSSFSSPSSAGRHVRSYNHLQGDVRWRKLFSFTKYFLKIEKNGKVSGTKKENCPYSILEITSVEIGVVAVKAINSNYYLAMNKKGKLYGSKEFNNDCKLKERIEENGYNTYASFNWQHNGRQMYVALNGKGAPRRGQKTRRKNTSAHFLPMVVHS
For experiment [6], the system named is glycogen synthase kinase-3 (GSK3A per assay name; protocol says GSK3B). As to the kind of experiment: compounds binding glycogen synthase kinase-3 – biochemical, small-molecule microarray, 635 nm fluorescence, GSK3A, primary screen (AID 1103). Note: the record names both GSK3A and GSK3B. Particulars: fluorescence 635 nm, higher = more signal.
The target of experiment [7] is Epidermal growth factor receptor (Homo sapiens) (UniProt P00533). Put plainly: compounds binding epidermal growth factor receptor – biochemical, small-molecule microarray, 635 nm fluorescence, primary screen (AID 1104).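 Note: score merges 667 nm emission intensity with spot signal to noise over triplicate slides.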 Conditions: EGFR binding, higher = more signal.
Sequence of Epidermal growth factor receptor (Homo sapiens) (P00533 whole entry, looked up): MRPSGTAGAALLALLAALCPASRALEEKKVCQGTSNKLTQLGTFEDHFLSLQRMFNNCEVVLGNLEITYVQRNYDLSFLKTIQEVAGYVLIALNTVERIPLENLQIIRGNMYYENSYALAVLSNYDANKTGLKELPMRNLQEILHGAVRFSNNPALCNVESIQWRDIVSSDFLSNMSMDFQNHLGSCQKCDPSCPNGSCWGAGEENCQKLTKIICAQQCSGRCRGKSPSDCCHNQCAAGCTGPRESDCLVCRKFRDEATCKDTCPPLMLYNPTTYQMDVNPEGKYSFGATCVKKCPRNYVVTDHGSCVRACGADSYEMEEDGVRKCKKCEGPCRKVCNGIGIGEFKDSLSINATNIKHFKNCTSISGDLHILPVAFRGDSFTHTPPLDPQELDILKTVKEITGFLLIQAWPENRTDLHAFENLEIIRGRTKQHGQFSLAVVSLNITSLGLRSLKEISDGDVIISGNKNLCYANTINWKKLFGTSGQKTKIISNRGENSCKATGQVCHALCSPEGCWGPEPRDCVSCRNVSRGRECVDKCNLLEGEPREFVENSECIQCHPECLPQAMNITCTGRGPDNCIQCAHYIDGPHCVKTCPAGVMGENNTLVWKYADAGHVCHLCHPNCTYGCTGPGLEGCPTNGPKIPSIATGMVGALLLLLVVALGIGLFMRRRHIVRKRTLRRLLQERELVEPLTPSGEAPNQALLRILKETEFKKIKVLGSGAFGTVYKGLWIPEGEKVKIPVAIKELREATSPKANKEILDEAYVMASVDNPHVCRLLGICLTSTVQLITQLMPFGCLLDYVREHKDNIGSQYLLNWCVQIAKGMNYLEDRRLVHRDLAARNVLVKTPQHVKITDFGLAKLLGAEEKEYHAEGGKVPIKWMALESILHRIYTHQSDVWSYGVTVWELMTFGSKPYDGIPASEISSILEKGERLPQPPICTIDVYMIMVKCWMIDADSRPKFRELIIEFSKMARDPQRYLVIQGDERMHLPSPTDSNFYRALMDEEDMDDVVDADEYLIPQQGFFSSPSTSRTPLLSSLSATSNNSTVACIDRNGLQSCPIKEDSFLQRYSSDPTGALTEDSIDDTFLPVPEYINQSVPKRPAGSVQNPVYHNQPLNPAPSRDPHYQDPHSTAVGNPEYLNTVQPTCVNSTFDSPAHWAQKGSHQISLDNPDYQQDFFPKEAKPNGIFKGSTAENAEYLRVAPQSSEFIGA
Experiment [8] deals with Follistatin-related protein 3 (Homo sapiens) (UniProt O95633). Put plainly: compounds binding follistatin-related protein 3 – biochemical, small-molecule microarray, 635 nm fluorescence, primary screen (AID 1105).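 Note: score merges emission near 667 nm and signal to noise per printed spot across three slides.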 Particulars: FSTL3 binding, higher = more signal.
Sequence of Follistatin-related protein 3 (Homo sapiens) (O95633 whole entry, looked up): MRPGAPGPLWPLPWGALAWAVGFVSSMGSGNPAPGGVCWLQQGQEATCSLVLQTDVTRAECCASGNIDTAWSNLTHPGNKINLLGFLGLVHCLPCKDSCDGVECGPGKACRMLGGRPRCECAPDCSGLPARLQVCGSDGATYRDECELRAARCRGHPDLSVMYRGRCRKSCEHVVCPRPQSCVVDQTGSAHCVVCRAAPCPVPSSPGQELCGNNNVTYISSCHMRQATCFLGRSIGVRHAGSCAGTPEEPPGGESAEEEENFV
Experiment [9] deals with Dickkopf-related protein 1 (Homo sapiens) (UniProt O94907). Put plainly: small molecules binding DKK1 protein – biochemical, small-molecule microarray, 635 nm fluorescence scan, primary screen (AID 1106).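 Note: score merges emission near 667 nm with signal to noise over three replicate slides.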 Particulars: higher = more signal.
Sequence of Dickkopf-related protein 1 (Homo sapiens) (O94907 whole entry, looked up): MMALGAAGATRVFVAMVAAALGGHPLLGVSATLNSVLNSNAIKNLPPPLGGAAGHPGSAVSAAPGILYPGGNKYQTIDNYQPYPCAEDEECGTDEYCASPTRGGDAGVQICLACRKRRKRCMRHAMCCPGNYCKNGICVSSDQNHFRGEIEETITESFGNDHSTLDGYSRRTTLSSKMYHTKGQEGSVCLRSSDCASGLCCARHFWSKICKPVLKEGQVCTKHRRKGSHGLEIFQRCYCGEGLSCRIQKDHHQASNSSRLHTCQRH
The test system of experiment [10] is Inhibin beta A chain (activin A). Put plainly: small molecules binding activin A – biochemical, small-molecule microarray, 635 nm fluorescence scan, primary screen (AID 1107).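 Note: mouse activin A protein probed at 4.33 µg/mL on printed slides; score merges bound-protein fluorescence near 667 nm with spot signal-to-noise.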 Particulars: INHBA, higher = more signal.

Calls of active or inactive are those of the source.

Consider `O=C1OCC=C[C@H]2OC34C=CCN(Cn5nnc6ccccc65)C(=O)[C@H]3N(CCO)C(=O)[C@@H]4[C@@H]12` (stereo not given in full), for which the composite z-score in [1] was 0.101; in experiment [2], -0.0279; in [3] it was 0.329; in experiment [5], -1.33; in experiment [6], -1.02; in experiment [7] it was -1.09. Further, the composite z-score was -1.35 in experiment [8], -1.71 in [9] and -0.0812 in experiment [10]. In addition, the z-score in experiment [4] is 1.15 (inactive).

With `COC(=O)[C@@]1(Cc2ccc(F)cc2)[C@H]2c3cc(C(=O)N(C)C)n(CCF)c3C[C@H]2CN1C(=O)c1ccccc1`, the composite z-score in experiment [1] was -0.0822; in experiment [2], 0.9; in [3] it was 0.987; in experiment [5] it was 0.295; in experiment [6], 0.139; in experiment [7], -0.0604. Further, the values for the composite z-score in experiment [8], in experiment [9] and in [10] were -0.0956, -0.256 and 0.856, respectively. Moreover, the z-score in [4] was -1.66 (inactive).

Consider `O=C1C2C=CC(C(O)C(c3ccccc3)c3ccccc3)N(Nc3ccccc3F)C2C(=O)N1c1ccccc1` (stereo not given), for which the composite z-score was 0.802 in [1]; 0.632 in experiment [2]; 0.786 in experiment [3]; 1.38 in experiment [5]; 1.32 in experiment [6]; 0.292 in [7]. Also, the figures for the composite z-score in [8], in experiment [9] and in experiment [10] were 1.39, 0.0465 and 0.875, respectively. Also, the z-score in [4] is 0.34 (inactive).

For `CCc1cccc(NC(=O)O[C@H]2[C@H](OC(=O)Nc3ccccc3-c3ccccc3)[C@H](OC(=O)Nc3ccccc3-c3ccccc3)[C@@H](OC)O[C@@H]2CO)c1`, the composite z-score in experiment [1] was found to be 0.477; in [2], 0.632; in [3], 0.444; in experiment [5] it was 1.45; in experiment [6], 1.34; in [7], 0.851. Besides, the composite z-score in experiment [8] stood at 1.31; in experiment [9], 0.635; in experiment [10] it was 0.838. For the same compound, in experiment [4], the z-score is 1.93 (inactive).

`NCCCCCCNC(=O)[C@@H]1C[C@@H]2C(=O)NCC(=O)N2[C@@H]1c1cccc(OCCO)c1`: the composite z-score in experiment [1] was 1.6; in experiment [2] it was 0.45; in [3], 0.0888; in experiment [5], 1.37; in experiment [6] it was 1.3; in [7], 0.702. Moreover, the composite z-score in experiment [8] turned out to be 0.98; in experiment [9], 1.32; in [10], 1.12. Besides, the z-score in [4] was -0.734 (inactive).

As for `C=C1C(=O)C=C2CN(C(=O)c3ccccc3)[C@@](Cc3ccc(F)cc3)(C(=O)OC)[C@@H]12`, the composite z-score in experiment [1] was 0.641; in experiment [2], 1.16; in experiment [3] it was 1.21; in [5] it was 0.941; in experiment [6] it was 1.2; in experiment [7], -0.0735. Besides, the figures for the composite z-score in [8], in [9] and in experiment [10] were 1.06, -0.519 and 1.05, respectively. In addition, the z-score in [4] is -0.756 (inactive).

Turning to `CCCC[C@@H](O)C1=C(C)Cn2c(=O)n(-c3ccccc3)c(=O)n2[C@H]1CO`, the composite z-score in [1] is -0.0833; in experiment [2], -0.526; in experiment [3] it was -0.487; in [5], 0.132; in experiment [6] it was -0.349; in [7], 0.0431. For the same compound, the values for the composite z-score in experiment [8], in experiment [9] and in [10] were -0.265, 0.0869 and 0.146, respectively. For the same compound, the z-score in experiment [4] is -1 (inactive).

As for `O=C(c1ccccc1)N1Cc2ccccc2C[C@@]2(N=C(c3ccc(OCCCO)cc3)O[C@H]2c2ccccc2)C1=O`, the composite z-score in [1] was 1.26; in experiment [2], -0.114; in experiment [3], -0.0152; in experiment [5], 1.38; in experiment [6] it was 1.3; in [7], 0.699. For the same compound, the results for the composite z-score in experiment [8], in experiment [9] and in [10] were 0.963, 0.777 and -0.395, respectively. The z-score in experiment [4] is -0.847 (inactive).

Take `COCCCNC(=O)[C@]1(Cc2ccccc2N=[N+]=[N-])N=C(c2ccc(OCCCO)cc2)O[C@@H]1c1ccccc1`: the composite z-score in experiment [1] was 1.5; in experiment [2], 1.23; in experiment [3], 1.28; in experiment [5], 0.612; in experiment [6] it was 1.25; in experiment [7] it was -0.137. Further, the composite z-score in [8] was 0.597; in [9] it was -0.425; in experiment [10], 0.97. Further, the z-score in experiment [4] is 1.08 (inactive).

As for `[N-]=[N+]=Nc1ccccc1C[C@@]1(C(=O)NCC(O)CO)N=C(c2ccc(OCCCO)cc2)O[C@@H]1c1ccccc1N=[N+]=[N-]` (stereo not given in full), the composite z-score in experiment [1] is 1.05; in [2], 0.106; in experiment [3] it was 1.09; in experiment [5], 0.233; in [6] it was 0.446; in experiment [7] it was -0.283. Besides, the composite z-score was 0.855 in [8], -0.67 in experiment [9] and 1.33 in experiment [10]. The z-score in [4] was 8.25 (active).

Take `C=CC[C@]1(C(N)=O)N=C(c2ccc(OCCCO)cc2)O[C@H]1c1ccccc1N=[N+]=[N-]`: the composite z-score worked out at 1.56 in [1]; 1.28 in experiment [2]; 1.26 in experiment [3]; 1.06 in experiment [5]; 0.755 in [6]; 0.259 in experiment [7]. In addition, the values for the composite z-score in experiment [8], in [9] and in experiment [10] were 1.03, 0.0701 and 1.48, respectively. For the same compound, the z-score in [4] was -0.401 (inactive).

Regarding `C=CC[C@]12N=C(c3ccc(OCCCO)cc3)O[C@H]1c1ccccc1N(CCC)C2=O`, the composite z-score in experiment [1] stood at 1.18; in experiment [2], 0.43; in experiment [3], 0.693; in experiment [5], 1.11; in [6], 1.25; in experiment [7], 0.37. Moreover, the composite z-score in [8] turned out to be 1.11; in experiment [9] it was 0.277; in [10], 1.3. The z-score in experiment [4] was -0.391 (inactive).

Regarding `COC(=O)Cn1c(C(=O)N(C)C)cc2c1C[C@H]1CN(C(=O)c3ccccc3)[C@@](Cc3ccccc3)(C(=O)OC)[C@@H]21`, the composite z-score in experiment [1] was 0.272; in experiment [2], 0.605; in experiment [3], 0.686; in experiment [5], -0.482; in experiment [6], -1.25; in experiment [7], 0.183. In addition, the composite z-score in experiment [8] is -0.326; in experiment [9], -0.578; in experiment [10] it was 0.865. Further, the z-score in experiment [4] was -0.332 (inactive).

As for `COc1ccc(CCNC(=O)[C@@H]2c3ccccc3C(=O)N(C(C)C)[C@H]2c2ccc(CO)cc2)cc1`, the composite z-score in [1] was 0.37; in [2] it was 0.316; in experiment [3], 0.684; in experiment [5] it was -1.05; in experiment [6], -0.848; in experiment [7] it was -0.736. In addition, the composite z-score in experiment [8] was -0.715; in experiment [9] it was -0.995; in experiment [10], -0.158. Besides, the z-score in [4] is 0.109 (inactive).

As to `COc1cc(Cc2cc3c(c(CCc4ccccc4)n2)[Si](C(C)C)(C(C)C)O[C@H]3c2ccccc2)cc(OC)c1OC`, the composite z-score in [1] was 1.05; in experiment [2], 0.0709; in experiment [3] it was 0.366; in experiment [5], -0.507; in experiment [6] it was -1.04; in experiment [7], -0.4. Further, the figures for the composite z-score in experiment [8], in [9] and in experiment [10] were -0.617, -0.308 and 0.87, respectively. Further, the z-score in experiment [4] is -1.06 (inactive).

As to `CN1C(=O)C2C=CC(C(O)COCc3ccccc3)N(Nc3ccc([N+](=O)[O-])cc3[N+](=O)[O-])C2C1=O` (stereo not given), the composite z-score in experiment [1] was 0.111; in [2], 0.753; in experiment [3], 0.888; in experiment [5], -0.0198; in experiment [6], -0.443; in experiment [7], -1.04. Further, the results for the composite z-score in experiment [8], in experiment [9] and in experiment [10] were -0.381, -0.82 and 1.13, respectively. Also, the z-score in [4] is 0.806 (inactive).

As for `Cc1ccc(N2C(=O)c3ccccc3[C@@H](C(=O)NCCN3CCOCC3)[C@@H]2c2ccc(CO)cc2)nc1`, the composite z-score in experiment [1] was 1.25; in experiment [2], 0.0086; in experiment [3] it was 0.685; in [5], -0.329; in [6] it was -1.09; in experiment [7] it was -0.914. Further, the composite z-score in experiment [8] was -0.799; in experiment [9] it was -0.459; in experiment [10], -0.382. Also, the z-score in experiment [4] was 0.17 (inactive).
